Assay [1] in a line: NCI Yeast Anticancer Drug Screen. Data for the rad50 strain (AID 155).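 Also: 0% = growth of vehicle-only cultures of the same strain.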 The conditions noted are these: S. cerevisiae rad50 strain growth inhibition, stronger effect = higher value; at 50.0 µM unless noted. An outline of the steps:
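Growth of the mutant yeast was measured after compound exposure and referenced to vehicle-treated cultures.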

Assay [2] can be described thus: NCI Yeast Anticancer Drug Screen. Data for the mec2-1 strain (AID 157). As to conditions: S. cerevisiae mec2-1 strain, stronger effect = higher value; at 50.0 µM unless noted. An outline of the steps: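 Readout is yeast growth inhibition, normalised to vehicle-treated controls, in the mec2-1 strain exposed to compound.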
Assay [3] is described as follows: NCI Yeast Anticancer Drug Screen. Data for the sgs1 mgt1 strain (AID 161).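 Also: 0% = growth of cultures given vehicle only.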 The conditions noted are these: S. cerevisiae sgs1 mgt1 strain, stronger effect = higher value; at 50.0 µM unless noted. An outline of the steps:
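Compounds are added to genetically altered yeast, and growth is compared with cultures given vehicle alone to give percent inhibition.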

Assay [4] in a line: NCI Yeast Anticancer Drug Screen. Data for the cln2 rad14 strain (AID 165).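 Also: 0% = growth equal to vehicle treated cultures.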 The conditions noted are these: S. cerevisiae cln2 rad14 strain, stronger effect = higher value; at 50.0 µM unless noted. Put shortly: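 Relative to vehicle controls, growth inhibition of compound-treated cln2 rad14 yeast was recorded.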
Assay [5] in a line: NCI Yeast Anticancer Drug Screen. Data for the bub3 strain (AID 167). The conditions noted are these: S. cerevisiae bub3 mutant strain, stronger effect = higher value; at 50.0 µM unless noted. Put shortly: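 Whole-cell yeast assay. The mutant strain was incubated with compounds, and growth inhibition was determined by comparison with vehicle-treated cells.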
A short description of assay [6]: NCI Yeast Anticancer Drug Screen. Data for the mlh1 rad18 strain (AID 175). As to conditions: S. cerevisiae mlh1 rad18 strain growth inhibition, stronger effect = higher value; at 50.0 µM unless noted. Put shortly: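 Test agents were incubated with a yeast strain of defined genotype (DNA damage repair defect). Inhibition of growth was derived by comparison with vehicle-exposed cultures.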

Compounds without any hit were thinned out: in the full panel of roughly 79,000, 15% have a hit. Values without a mark were called inactive. Calls of active or inactive are those of the source. Rule as the data show it: active = growth inhibition above about 70%; inactive = the rest.

As for `CC(=O)Nc1cc(C(=O)Nc2cc(C(=O)Nc3cc(C(=O)Nc4cc(C(=O)Nc5cc(C(=O)NCCC(=O)NCCCN(C)C)n(C)c5)n(C)c4)n(C)c3)n(C)c2)n(C)c1`, the growth inhibition in assay [1] was 9.7%; in assay [2], -41.5%; in assay [3], -18.6%; in assay [4], -4%; in assay [5], -31.9%; in assay [6] it was -37.8%.

As to `COc1ccc(/C(CC2OC(=O)c3ccccc32)=N\NC(=O)C[N+](C)(C)C)cc1` (stereo unspecified), the growth inhibition was 6.1% in assay [1]; -10.8% in assay [2]; 0.4% in assay [3]; 7.55% in assay [4]; 12.1% in assay [5]; 8.5% in assay [6].

On to `CCO/C(C)=N\OC(=O)C(F)(F)F`, for which the growth inhibition in assay [1] is -0.1%; in assay [2], -15.3%; in assay [3], 6.55%; in assay [4], -15.6%; in assay [5], 1.35%; in assay [6], -8.4%.

Take `C=C1C=C2CCC3C(CCC4(C)C(C(C)CCCC(C)C)CCC34)C2(C)CC1` (stereo unspecified): the growth inhibition was 82.5% (active) in assay [1]; 57.6% in assay [2]; 84.9% (active) in assay [3]; 60.6% in assay [4]; 28.2% in assay [5]; 74.2% (active) in assay [6].

For the molecule `CCC(Cl)COP(=O)(OCC(Cl)CC)O/C(C)=C(\C)OP(=O)(OCC(Cl)CC)OCC(Cl)CC` (stereo unspecified), the growth inhibition was 13.8% in assay [1]; 13.3% in assay [2]; 27.4% in assay [3]; 9.7% in assay [4]; 0.4% in assay [5]; -1.7% in assay [6].

On to `CCCCCC=C(C(=O)OCC)C(=O)OCC`, for which the growth inhibition was 22.9% in assay [1]; -1.7% in assay [2]; -4.15% in assay [3]; 12.3% in assay [4]; -30.4% in assay [5]; 11.1% in assay [6].

For the molecule `O=C(CCCN1CCC2(CC1)C(=NC1CCCCC1)NC(=O)N2c1ccccc1)c1ccc(F)cc1`, the growth inhibition in assay [1] was -10.8%; in assay [2], -3.6%; in assay [3] it was -3%; in assay [4], 3.45%; in assay [5], 13.7%; in assay [6] it was -6.85%.

In the case of `COc1ccc(/C=C(/NC(=O)c2ccccc2)C(=O)O)c(OC)c1`, the growth inhibition in assay [1] was -7.35%; in assay [2], -5.1%; in assay [3] it was 1.2%; in assay [4] it was -61.4%; in assay [5], -10.1%; in assay [6], -9.65%.

Regarding `CC1=NN(C(=O)Cc2ccccc2)C(=O)/C1=C\c1ccc(O)cc1`, the growth inhibition in assay [1] was -18.9%; in assay [2] it was -36.1%; in assay [3], -47.4%; in assay [4], -4.2%; in assay [5] it was -13.2%; in assay [6] it was -29.2%.

`COc1ccc(/C=C2\CNC/C(=C\c3ccc(OC)cc3)C2=O)cc1`: the growth inhibition in assay [1] was 34%; in assay [2] it was 1.75%; in assay [3], 55.2%; in assay [4] it was 37.5%; in assay [5], 15.3%; in assay [6], 34.1%.

On to `S=c1[nH]nc(-c2n[nH]c3ccccc23)o1`, for which the growth inhibition was 3.3% in assay [1]; 3.6% in assay [2]; 5.9% in assay [3]; -51.3% in assay [4]; -3% in assay [5]; 1.25% in assay [6].

Take `CS(C)=NC(=Nc1ccccc1)c1ccccc1`: the growth inhibition was 6.9% in assay [1]; 9.6% in assay [2]; -12% in assay [3]; -26.4% in assay [4]; 9.7% in assay [5]; 2.05% in assay [6].

Regarding `CCOC(=O)C(=O)/C(=C/N1C(=O)CC(=O)NC1=S)C(=O)OCC`, the growth inhibition was -19.6% in assay [1]; -47.2% in assay [2]; -25% in assay [3]; -13.9% in assay [4]; -34.9% in assay [5]; -10.6% in assay [6].

In the case of `CCCCCCSC(=O)NC(C)=O`, the growth inhibition in assay [1] is -10.3%; in assay [2], -0.95%; in assay [3], 1.4%; in assay [4], -86%; in assay [5] it was -18.9%; in assay [6], 0%.

Turning to `CC1C(=O)C(c2cccs2)(C2CCCCC2)CC[N+]1(C)C` (stereo unspecified), the growth inhibition in assay [1] was 0%; in assay [2], 4.5%; in assay [3], -6.05%; in assay [4], -19.1%; in assay [5], 1.25%; in assay [6], 17.4%.

Consider `C[N+]1(C2C=CCC(c3ccccc3)C2[N+](=O)[O-])CCCC1` (stereo unspecified), for which the growth inhibition in assay [1] was 27.2%; in assay [2] it was 9.95%; in assay [3] it was 35.5%; in assay [4], 15.2%; in assay [5] it was -3.6%; in assay [6], 10.9%.

Take `CNC(=O)c1n[nH]nc1Sc1c([N+](=O)[O-])ncn1C`: the growth inhibition is -39% in assay [1]; -43% in assay [2]; -34.1% in assay [3]; -34.2% in assay [4]; -20.6% in assay [5]; -29.4% in assay [6].

On to `O=C(O)Cc1cc2c(cc1I)OCO2`, for which the growth inhibition in assay [1] was -1.2%; in assay [2], 22.9%; in assay [3], 2.15%; in assay [4], -18.9%; in assay [5], -11.2%; in assay [6], -0.55%.

As for `Cc1cn(C2CC(OP(=O)(O)OCC3OC(n4ccc(N)nc4=O)C(O)C3O)C(CO)O2)c(=O)[nH]c1=O` (stereo unspecified), the growth inhibition was 7.55% in assay [1]; 1.5% in assay [2]; 8.15% in assay [3]; 13.7% in assay [4]; -23.6% in assay [5]; -74.2% in assay [6].

On to `CC(=O)OCC1OC(O)C(NC(=O)C(F)(F)F)C(OC(C)=O)C1OC(C)=O` (stereo unspecified), for which the growth inhibition was 99.6% (active) in assay [1]; 99.8% (active) in assay [2]; 99.7% (active) in assay [3]; 99% (active) in assay [4]; 99.3% (active) in assay [5]; 99.5% (active) in assay [6].

As to `Nc1ccccc1S(=O)(=O)Nc1c(N)nc(SCC(=O)O)[nH]c1=O`, the growth inhibition was -15.4% in assay [1]; -21.9% in assay [2]; -10% in assay [3]; -4.2% in assay [4]; -12.9% in assay [5]; 0.65% in assay [6].
